Assay results from PubChem BioAssay (Tox21).
Several values for one entry are separate records, joined by “and”; a condition that tells them apart may be missing. Equal values may be shown once. Inconclusive results are not listed. Where a call stands in place of a potency, no number is given. Some compounds were tested as several samples or in several runs, with calls that do not always agree. Activity calls are given as the source filed them. Unless noted, calls follow the shape of the dose curve; as a rule, active = well fitted curve in the direction sought with a large enough effect in the repeat runs; inconclusive = weak or mixed curves; inactive = no such curve, though single readings can be large; an effect the other way counts as inactive or inconclusive.

Experiments:
[1] = qHTS assay to identify small molecule agonists of the hypoxia (HIF-1) signaling pathway - cell viability counter screen (AID 1224844; calls by dose curve; also: nearly all actives have a fitted effect of over 50% in size; also: potency is read from the fitted curve at half-maximal effect)
Outline: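 Cytotoxicity measured by CellTiter-Glo ATP luminescence in the wells also read for beta-lactamase signal. Cells were HRE-bla ME-180 (2,000/well, 0.5% dialyzed FBS), exposed to compounds for 17 h at 37C.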

[2] = qHTS assay to identify small molecule agonists of H2AX - cell viability counter screen (AID 1224847; calls by dose curve; also: nearly all actives have a fitted effect of over 30% in size; also: potency is read from the fitted curve at half-maximal effect)
Outline: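 Compounds tested at 15 concentrations were incubated 3 hr at 37C with wild-type CHO-K1 cells; cellular ATP-based luminescence (CellTiter-Glo) indicated viability.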

[3] = qHTS assay to identify small molecule antagonists of the estrogen related receptor (ERR) signaling pathway from Tox21 library (AID 1224848); also: nearly all actives have a fitted effect of over 50% in size; also: potency is read from the fitted curve at half-maximal effect
Outline: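 Compounds dissolved in DMSO are pin-transferred onto ERR reporter cells (2,000 per well) that have settled for 6 h at 37 C. Plates then incubate 18 h at 37 C before ONE-Glo luciferase reagent and a luminescence read 30 min later.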

[4] = qHTS assay to identify small molecule agonists of the estrogen related receptor (ERR) signaling pathway from Tox21 library (AID 1224849; calls by dose curve; also: nearly all actives have a fitted effect of over 15% in size); conditions: ERR reporter cell line, ONE-Glo luciferase, 18 h
Outline: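 Luminescent agonist read-out (One-Glo, 30-minute room-temperature incubation) following 18-hour compound treatment at 37 C of the ERR cell line, which had been plated 6 hours before dosing.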

[5] = qHTS RealTime-Glo MT Cell Viability Assay in HepG2 cells - 24 hour (AID 1224867); also: nearly all actives have a fitted effect of over 50% in size; also: potency is read from the fitted curve at half-maximal effect
Outline: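 Tox21 10K library screened in qHTS format on HepG2 cells carrying RealTime-Glo reagents. Compounds were added after a 5 h preincubation, and the luminescent signal from continuous culture was measured repeatedly during 40 h treatment.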

[6] = qHTS RealTime-Glo MT Cell Viability Assay in HEK293 cells - 32 hour (AID 1224868); also: nearly all actives have a fitted effect of over 50% in size; also: potency is read from the fitted curve at half-maximal effect
Outline: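 Luminescence generated by NanoLuc from substrate produced by living HEK293 cells served as the viability signal. Each value reflects the reading at its stated time point during continuous 40 h compound exposure at 37 C.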

[7] = A CellTox Green Cytotoxicity Assay to monitor cytotoxicity in HEK293 cells - 0 hour (AID 1224869); also: nearly all actives have a fitted effect of over 50% in size
Outline: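 Fluorescence from a DNA-binding dye excluded by viable cells was measured repeatedly in the same HEK293 wells (600 cells/well) during continuous compound exposure at 37 C. Each assay gives one read point: 0, 8, 16, 24, 32 or 40 h.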

[8] = qHTS RealTime-Glo MT Cell Viability Assay in HepG2 cells - 40 hour (AID 1224870); also: nearly all actives have a fitted effect of over 50% in size; also: potency is read from the fitted curve at half-maximal effect
Outline: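 HepG2 cells (600/well) mixed with RealTime-Glo MT reagent, settled 5 h at 37 C/5% CO2 before compound addition. Nonlytic NanoLuc luminescence from viable-cell prosubstrate reduction read repeatedly during 40 h treatment at 37 C.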

[9] = qHTS assay to identify small molecule agonists of H2AX (AID 1224845; active = well fitted activation curve with a large enough effect in the signal ratio in the repeat runs, not every such curve was filed as active; the % refers to the signal ratio)
Outline: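 Wild-type CHO-K1 cells, plated overnight, exposed 3hr at 37C to 15 concentrations (0.76% DMSO final). Lysed, then HTRF anti-pH2AX (S139) cryptate and anti-H2AX-d2 antibodies, 24 hr room temperature; 665/620 nm emission read.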

[10] = qHTS assay to identify small molecule agonists of the hypoxia (HIF-1) signaling pathway (AID 1224846; active = well fitted activation curve with a large enough effect in the signal ratio in the repeat runs, not every such curve was filed as active; the % refers to the signal ratio)
Outline: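 Compounds added to ME-180 cells carrying hypoxia-response-element beta-lactamase reporter (0.5% dialyzed FBS, 5 h preplating), 17 h at 37C; agonist activity detected by CCF4-AM B/G FRET read-out.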

| Structure (SMILES) | Potency [1] | Potency [2] | Potency [3] | activity change, positive = activation ([4]; at 42.5 µM (top of the series)) | activity change, positive = activation ([4]; at 92.4 µM (top of the series)) | Potency [5] | Potency [6] | Potency [7] | Potency [8] | Potency [9] | Potency [10] |
| --- | --- | --- | --- | --- | --- | --- | --- | --- | --- | --- | --- |
| CN(C)c1ccc2nc3ccc(=[N+](C)C)cc-3sc2c1 | 5.92 µM (active) and 43.6 µM (active) and inactive | 21.7 µM (active) and 45 µM (active) and 43.8 µM (active) | 739 nM (active) and 433 nM (active) and 473 nM (active) | -59.7% (inactive) and -55.3% (inactive) | -71.3% (inactive) | 16.7 µM (active) and 12.3 µM (active) and 19 µM (active) | 1.87 µM (active) and 1.74 µM (active) and 2.68 µM (active) | inactive | 21 µM (active) and 12.3 µM (active) and 23.9 µM (active) | – | – |
| CC(N)=O | inactive | – | – | – | – | inactive | inactive | inactive | inactive | inactive | – |
| C1COC(NC(C2CC2)C2CC2)=N1 | – | inactive | inactive | -1.34% (inactive) | – | inactive | inactive | inactive | inactive | inactive | – |
| OCCOCCN1CCN(C(c2ccccc2)c2ccc(Cl)cc2)CC1 (centres undefined) | 9.64 µM (active) | 125 µM (active) and inactive | – | – | – | 48.3 µM (active) and inactive | 6.08 µM (active) and inactive | inactive | 48.3 µM (active) and inactive | – | – |
| CCN(CC)C(=S)SSC(=S)N(CC)CC | 355 nM (active) and inactive | inactive | 243 nM (active) and 55.8 nM (active) and 298 nM (active) | -68.2% (inactive) | -75.7% (inactive) and -76.4% (inactive) | 436 nM (active) and 398 nM (active) and inactive | 174 nM (active) and 89.1 nM (active) and 13.4 µM (active) | – | 100 nM (active) | – | – |
| Nc1cc(Cl)c(-c2cc(Cl)c(N)cc2Cl)cc1Cl | 38.9 µM (active) | – | 54.4 µM (active) and 61.1 µM (active) | – | -76.8% (inactive) and -62.3% (inactive) | – | 6.91 µM (active) and 1.74 µM (active) | inactive | inactive | – | – |
| CCCOC(=O)c1cc(O)c(O)c(O)c1 | inactive | inactive | 48.3 µM (active) and 54.5 µM (active) | – | -50.8% (inactive) and -46.2% (inactive) | inactive | 38.9 µM (active) | inactive | inactive | – | inactive |
| O=Nc1ccc(Nc2ccccc2)cc1 | 55.3 µM (active) | 50.8 µM (active) | inactive | – | -76% (active) | – | 6.2 µM (active) and 9.77 µM (active) | inactive | – | – | – |
| O=C(O[C@@H]1Cc2c(O)cc(O)cc2O[C@@H]1c1cc(O)c(O)c(O)c1)c1cc(O)c(O)c(O)c1 | inactive | inactive | – | – | – | – | 7.48 µM (active) | – | – | – | – |
| CC(C)CCCCCCc1ccc(O)cc1 | 11.2 µM (active) | – | – | – | – | 22.3 µM (active) and inactive | 2.23 µM (active) | inactive | 25 µM (active) and inactive | – | – |
| CCC(C)(C)C(=O)O[C@H]1C[C@@H](C)C=C2C=C[C@H](C)[C@H](CC[C@@H]3C[C@@H](O)CC(=O)O3)[C@H]21 | – | inactive | – | – | – | – | – | inactive | – | inactive | inactive |
| CNCCC(Oc1ccc(C(F)(F)F)cc1)c1ccccc1 (centres undefined) | – | 112 µM (active) and 49.2 µM (active) | – | – | – | – | – | inactive | – | – | – |
| COc1ccc(CCN(C)CCCC(C#N)(c2ccc(OC)c(OC)c2)C(C)C)cc1OC (centres undefined) | inactive | inactive | – | – | – | – | – | inactive | – | – | – |
| Nc1ccc(O)cc1 | 50.9 µM (active) and inactive | inactive | 22.5 µM (active) and inactive | – | -66.4% (inactive) | inactive | 32.1 µM (active) and inactive | inactive | inactive | – | inactive |
| CCc1cc(C(C)(C)C)c(O)c(C(C)(C)C)c1 | inactive | – | – | – | – | inactive | inactive | inactive | inactive | – | – |
